Test results reported in the supplement of paper PMC4840960.
Counter-ions that a name gives are not always drawn.

Tested on: E18 rat cortical neuron-glia co-culture
Test: myelination (MBP fiber length per Olig2+ nucleus), % of 1 µM DAPT response (DMSO = 0) (% of DAPT); higher = more myelination, active = 50 or more
Settings: 5 µM; treatment time: 8 days (DIV5-DIV13)
How it was run: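 Myelination, expressed as continuous straight MBP fiber length per Olig2+ nucleus, was normalised to 0.1 % DMSO as 0 and a 1 µM positive control as 100. The cultures were primary E18 rat cortical co-cultures dissociated with papain and plated at 20,000 cells/well on poly-d-lysine/laminin-coated 96-well plates. They received library compounds at 1 or 5 µM in myelination medium between DIV5 and DIV13. Analysis covered four 10X fields per well in duplicate wells after 4 % paraformaldehyde fixation and immunostaining for MBP and Olig2 with DAPI.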

myelination, inactive:
Brc1c(NC2=NCCN2)ccc2nccnc12 [Brimonidine] -32
C[C@@H]1C[C@H]2[C@@H]3C[C@H](F)C4=CC(=O)C(Cl)=C[C@]4(C)[C@@]3(F)[C@@H](O)C[C@]2(C)[C@@]1(O)C(=O)CO [Halometasone hydrate] -30.1
Clc1ccc2c(c1)CCc1cccnc1C2=C1CCNCC1 [Desloratadine] -23.3
COC(=O)C1=C(C)NC(C)=C(C(=O)OCCN(C)Cc2ccccc2)C1c1cccc([N+](=O)[O-])c1 (centres undefined) [Nicardipine] -21.2
Nc1c2c(nc3ccccc13)CCCC2 [Tacrine] -14.9
CC(C)(C#N)c1cc(Cn2cncn2)cc(C(C)(C)C#N)c1 [Anastrozole] -11.9
CCCCCCNC(=O)n1cc(F)c(=O)[nH]c1=O [Carmofur] -14.4
C[C@](N)(Cc1ccc(O)c(O)c1)C(=O)O [Methyldopa] -8.85
CNS(=O)(=O)Cc1ccc2[nH]cc(CCN(C)C)c2c1 [Sumatriptan] -5.9
OC(CCN1CCCC1)(c1ccccc1)C1CCCCC1 (centres undefined) [Procyclidine] 11.6
Cc1noc(NS(=O)(=O)c2ccc(N)cc2)c1C [Sulfisoxazole] -6.9
CN1[C@@H](CC(=O)c2ccccc2)CCC[C@H]1C[C@H](O)c1ccccc1 [Lobeline] -19.7
CC[N+](C)(C)c1cccc(O)c1 [Edrophonium] 0.577
Cc1onc(-c2c(Cl)cccc2Cl)c1C(=O)N[C@@H]1C(=O)N2[C@@H]1SC(C)(C)[C@@H]2C(=O)O [Dicloxacillin] -8.6
CC1=Nc2ccc(Cl)cc2S(=O)(=O)N1 [Diazoxide] -18.4
CC(C)(C(=O)O)c1ccc(C(O)CCCN2CCC(C(O)(c3ccccc3)c3ccccc3)CC2)cc1 (centres undefined) [Fexofenadine] 0.141
CN1CCc2cc(Cl)c(O)cc2C(c2ccccc2)C1 (centres undefined) -9.82
Clc1ccccc1C(c1ccccc1)(c1ccccc1)n1ccnc1 [Clotrimazole] -27.1
COc1ccc(/C=C/C(=O)Nc2ccccc2C(=O)O)cc1OC [Tranilast] -4.27
CN(C)CCc1c[nH]c2ccc(Cn3cncn3)cc12 [Rizatriptan] -20.4
NC(=O)N1c2ccccc2C=Cc2ccccc21 [Carbamazepine] 2.05
COc1cc(C(=O)NS(=O)(=O)c2ccccc2C)ccc1Cc1cn(C)c2ccc(NC(=O)OC3CCCC3)cc12 [Zafirlukast] -4.26
O=C(O)c1cccnc1 [Niacin] 7.38
CCCc1nc2c(C)cc(-c3nc4ccccc4n3C)cc2n1Cc1ccc(-c2ccccc2C(=O)O)cc1 [Telmisartan] 2.94
Cc1ccc(-c2cc(C(F)(F)F)nn2-c2ccc(S(N)(=O)=O)cc2)cc1 [Celecoxib] -0.0582
COc1ccc([C@@H]2Sc3ccccc3N(CCN(C)C)C(=O)[C@@H]2OC(C)=O)cc1 [Diltiazem] -20.8
CNC(=C[N+](=O)[O-])NCCSCc1ccc(CN(C)C)o1 [Ranitidine] -7.22
CCCc1nc(C(C)(C)O)c(C(=O)O)n1Cc1ccc(-c2ccccc2-c2nnn[nH]2)cc1 [Olmesartan] -45
NS(=O)(=O)c1cc(C2(O)NC(=O)c3ccccc32)ccc1Cl (centres undefined) [Chlorthalidone] 7.87
O=C1Nc2ccccc2/C1=C1/Nc2ccccc2C1=O [Indirubin] -14.5
CNCC[C@@H](Oc1ccccc1C)c1ccccc1 [Atomoxetine] -17.2
C[C@]12CCC(=O)C=C1CC[C@@H]1[C@@H]2[C@@H](O)C[C@@]2(C)[C@H]1CC[C@]2(O)C(=O)COC(=O)CCC(=O)O [Cortisol succinate] 17.9
C#C[C@]1(O)CC[C@H]2[C@@H]3CCC4=CC(=O)CC[C@@H]4[C@H]3CC[C@@]21C [Norethindrone] -10.7
OCCOCCN1CCN(C(c2ccccc2)c2ccc(Cl)cc2)CC1 (centres undefined) [Hydroxyzine pamoate salt] -24.4
O=S(=O)(O)CCS [Mesna] -6.97
CN1CCN(C2=Nc3cc(F)ccc3Cc3ccccc32)CC1 [Fluperlapine] -12.9
COc1cc(/C=C/c2ccc(O)cc2)cc(OC)c1 [Pterostilbene] -12.2
NS(=O)(=O)c1cc2c(cc1Cl)NCNS2(=O)=O [Hydrochlorothiazide] -12.5
N=C(N)N [Guanidine] -8.57
